Assay in all cases: DAPPL (digital affinity profiling via proximity ligation, sequencing); 10 mM Tris-HCl pH 7.5, 50 mM NaCl, 1 mM DTT, 4% glycerol, room temperature, 30 min; GST-TFs on glutathione beads, 16-mer random dsDNA library, 0.1% formaldehyde crosslink after washing; high values mean tight binding
The target of assay [1] is T1, FEV (Homo sapiens, UniProt Q99581 1-238).
T1 sequence: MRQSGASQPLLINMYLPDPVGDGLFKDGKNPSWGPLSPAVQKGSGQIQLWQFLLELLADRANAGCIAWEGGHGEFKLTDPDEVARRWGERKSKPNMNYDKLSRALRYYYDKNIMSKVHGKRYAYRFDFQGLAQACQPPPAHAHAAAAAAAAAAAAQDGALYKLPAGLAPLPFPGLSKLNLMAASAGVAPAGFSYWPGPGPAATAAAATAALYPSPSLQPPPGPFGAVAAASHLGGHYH
The note with it: protein: recombinant; tags: N-terminal GST; dsDNA, one strand shown. The gist of the method: (§1)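 Binding signal is given per hexamer as its read frequency for a factor divided by its frequency in the tag-only sample. GST-fused human transcription factors were expressed in yeast, captured on glutathione beads, barcoded with DNA and pooled with that sample, then incubated with 200 nmole of a 16-mer random double-stranded DNA library in Tris/NaCl/DTT/glycerol buffer for 30 min at room temperature. The pools were then washed, crosslinked, proximity-ligated, amplified by PCR and sequenced on an Illumina NextSeq500.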

Assay [2] addresses ETV5 (Homo sapiens, UniProt P41161 1-510). As to conditions: protein: recombinant; tags: N-terminal GST; dsDNA, one strand shown. The gist of the method:
as §1

Assay [3] addresses HSF1 (Homo sapiens, UniProt Q00613 1-529). The note with it: protein: recombinant; tags: N-terminal GST; chain copies: 3; dsDNA, one strand shown. The gist of the method: as §1
For assay [4], the target named is T2, SPIC (Homo sapiens, UniProt Q8N5J4 1-248).
T2 sequence: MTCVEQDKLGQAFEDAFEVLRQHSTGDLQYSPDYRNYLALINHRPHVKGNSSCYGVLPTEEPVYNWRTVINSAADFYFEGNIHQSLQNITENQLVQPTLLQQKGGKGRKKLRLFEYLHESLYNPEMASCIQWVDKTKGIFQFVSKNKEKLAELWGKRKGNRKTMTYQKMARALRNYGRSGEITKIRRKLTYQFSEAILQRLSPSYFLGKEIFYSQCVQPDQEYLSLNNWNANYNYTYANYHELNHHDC
The note with it: protein: recombinant; tags: N-terminal GST; dsDNA, one strand shown. The gist of the method: as §1

The target of assay [5] is ELF4 (Homo sapiens, UniProt Q99607 1-663). The note with it: protein: recombinant; tags: N-terminal GST; dsDNA, one strand shown. In outline: as §1
Assay [6] deals with T3, ELK4 (Homo sapiens, UniProt P28324-2 1-405).
T3 sequence: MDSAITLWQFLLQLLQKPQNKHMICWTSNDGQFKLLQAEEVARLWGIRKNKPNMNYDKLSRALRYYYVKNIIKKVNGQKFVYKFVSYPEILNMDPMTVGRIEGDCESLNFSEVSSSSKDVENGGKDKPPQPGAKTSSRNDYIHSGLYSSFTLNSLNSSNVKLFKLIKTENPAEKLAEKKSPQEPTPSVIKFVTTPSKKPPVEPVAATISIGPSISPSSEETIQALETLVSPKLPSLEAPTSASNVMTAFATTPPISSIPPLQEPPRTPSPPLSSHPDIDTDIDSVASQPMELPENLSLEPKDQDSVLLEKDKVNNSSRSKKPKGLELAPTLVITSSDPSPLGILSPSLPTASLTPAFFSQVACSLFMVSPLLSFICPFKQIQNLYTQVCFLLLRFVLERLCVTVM
As to conditions: protein: recombinant; tags: N-terminal GST; dsDNA, one strand shown. In outline: as §1

Assay [7] addresses T4, ETV2 (Homo sapiens, UniProt O00321 1-342).
T4 sequence: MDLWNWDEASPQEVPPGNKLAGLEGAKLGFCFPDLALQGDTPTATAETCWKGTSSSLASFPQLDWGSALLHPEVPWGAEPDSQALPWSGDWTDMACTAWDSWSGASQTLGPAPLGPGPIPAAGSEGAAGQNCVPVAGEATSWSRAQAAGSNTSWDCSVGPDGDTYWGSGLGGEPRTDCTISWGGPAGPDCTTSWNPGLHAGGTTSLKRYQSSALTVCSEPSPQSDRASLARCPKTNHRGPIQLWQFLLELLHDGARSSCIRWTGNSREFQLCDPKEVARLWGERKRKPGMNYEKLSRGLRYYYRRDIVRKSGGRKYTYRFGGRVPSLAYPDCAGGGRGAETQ
As to conditions: protein: recombinant; tags: N-terminal GST; dsDNA, one strand shown. The gist of the method:
as §1

Assay [8] deals with T5, ELF3 (Homo sapiens, UniProt P78545 1-371).
T5 sequence: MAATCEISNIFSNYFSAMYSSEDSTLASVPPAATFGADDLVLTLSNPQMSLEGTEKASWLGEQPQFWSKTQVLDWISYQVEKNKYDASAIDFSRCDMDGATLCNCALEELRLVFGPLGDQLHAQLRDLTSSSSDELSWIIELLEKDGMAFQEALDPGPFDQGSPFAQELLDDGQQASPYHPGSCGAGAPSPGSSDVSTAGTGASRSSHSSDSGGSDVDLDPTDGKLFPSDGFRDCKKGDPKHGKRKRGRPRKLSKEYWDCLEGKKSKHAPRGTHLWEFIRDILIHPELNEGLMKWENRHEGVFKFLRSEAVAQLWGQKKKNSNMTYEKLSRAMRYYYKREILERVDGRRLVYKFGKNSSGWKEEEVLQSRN
The note with it: protein: recombinant; tags: N-terminal GST; dsDNA, one strand shown. The gist of the method: as §1

For assay [9], the target named is CRX (Homo sapiens, UniProt O43186 1-299). The note with it: protein: recombinant; tags: N-terminal GST; dsDNA, one strand shown. The gist of the method:
as §1

Assay [10] deals with ETV1 (Homo sapiens, UniProt P50549 1-477). As to conditions: protein: recombinant; tags: N-terminal GST; dsDNA, one strand shown. The gist of the method:
as §1

Assay [11] concerns the target T6, ERF (Homo sapiens, UniProt P50548 1-548).
T6 sequence: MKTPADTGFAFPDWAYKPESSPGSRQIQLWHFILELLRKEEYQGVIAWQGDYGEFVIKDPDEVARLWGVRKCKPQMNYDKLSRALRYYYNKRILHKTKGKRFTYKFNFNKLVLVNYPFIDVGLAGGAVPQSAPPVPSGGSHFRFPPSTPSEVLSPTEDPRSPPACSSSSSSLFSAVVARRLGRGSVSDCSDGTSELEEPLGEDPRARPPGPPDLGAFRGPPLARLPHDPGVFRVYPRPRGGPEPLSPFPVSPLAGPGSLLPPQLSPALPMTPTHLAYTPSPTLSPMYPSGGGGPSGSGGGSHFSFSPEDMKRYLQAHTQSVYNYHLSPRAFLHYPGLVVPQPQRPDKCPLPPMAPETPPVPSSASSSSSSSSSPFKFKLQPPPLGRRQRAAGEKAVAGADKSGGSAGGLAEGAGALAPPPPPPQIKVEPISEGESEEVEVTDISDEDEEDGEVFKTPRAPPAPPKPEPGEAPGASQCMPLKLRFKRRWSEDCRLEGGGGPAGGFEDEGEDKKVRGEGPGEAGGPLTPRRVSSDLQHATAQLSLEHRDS
The note with it: protein: recombinant; tags: N-terminal GST; dsDNA, one strand shown. The gist of the method:
as §1

Assay [12] deals with T7, ETV3L (Homo sapiens, UniProt Q6ZN32 1-361).
T7 sequence: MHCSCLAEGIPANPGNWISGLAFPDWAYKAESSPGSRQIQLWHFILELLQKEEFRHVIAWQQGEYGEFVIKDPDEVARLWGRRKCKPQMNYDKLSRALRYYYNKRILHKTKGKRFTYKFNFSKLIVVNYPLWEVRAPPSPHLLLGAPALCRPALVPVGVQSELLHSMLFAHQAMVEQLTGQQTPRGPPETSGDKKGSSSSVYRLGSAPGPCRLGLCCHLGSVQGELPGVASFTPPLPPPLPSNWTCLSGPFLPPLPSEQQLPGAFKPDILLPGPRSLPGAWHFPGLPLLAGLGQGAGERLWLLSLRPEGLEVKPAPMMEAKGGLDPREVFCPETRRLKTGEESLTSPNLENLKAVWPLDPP
As to conditions: protein: recombinant; tags: N-terminal GST; dsDNA, one strand shown. In outline: as §1

Assay [13] deals with T8, ETS2 (Homo sapiens, UniProt P15036 1-469).
T8 sequence: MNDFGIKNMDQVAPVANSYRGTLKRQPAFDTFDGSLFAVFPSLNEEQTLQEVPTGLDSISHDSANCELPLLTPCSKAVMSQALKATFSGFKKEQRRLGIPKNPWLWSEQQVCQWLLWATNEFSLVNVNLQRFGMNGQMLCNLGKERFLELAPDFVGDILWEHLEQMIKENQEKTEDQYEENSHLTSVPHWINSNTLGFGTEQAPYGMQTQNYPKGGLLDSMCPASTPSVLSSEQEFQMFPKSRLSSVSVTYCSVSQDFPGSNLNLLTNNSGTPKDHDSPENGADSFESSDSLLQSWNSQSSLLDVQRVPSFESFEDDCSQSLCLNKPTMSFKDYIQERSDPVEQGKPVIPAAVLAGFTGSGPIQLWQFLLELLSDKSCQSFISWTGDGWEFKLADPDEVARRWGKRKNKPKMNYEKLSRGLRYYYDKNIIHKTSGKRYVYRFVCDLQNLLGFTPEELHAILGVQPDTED
The note with it: protein: recombinant; tags: N-terminal GST; dsDNA, one strand shown. In outline: as §1

Assay [14] addresses T9, SPDEF (Homo sapiens, UniProt O95238 1-335).
T9 sequence: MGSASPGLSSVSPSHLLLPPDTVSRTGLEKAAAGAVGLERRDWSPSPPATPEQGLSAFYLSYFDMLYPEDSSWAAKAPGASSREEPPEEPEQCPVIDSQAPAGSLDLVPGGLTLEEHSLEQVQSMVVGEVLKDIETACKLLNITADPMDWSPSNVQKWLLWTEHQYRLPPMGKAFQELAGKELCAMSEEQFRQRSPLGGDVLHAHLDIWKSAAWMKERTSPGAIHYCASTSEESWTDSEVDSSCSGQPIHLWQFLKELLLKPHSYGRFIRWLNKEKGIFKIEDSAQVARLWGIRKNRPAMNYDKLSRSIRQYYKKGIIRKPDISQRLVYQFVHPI
As to conditions: protein: recombinant; tags: N-terminal GST; dsDNA, one strand shown. In outline:
as §1

In assay [15] the target is T10, ETV7 (Homo sapiens, UniProt Q9Y603 1-341).
T10 sequence: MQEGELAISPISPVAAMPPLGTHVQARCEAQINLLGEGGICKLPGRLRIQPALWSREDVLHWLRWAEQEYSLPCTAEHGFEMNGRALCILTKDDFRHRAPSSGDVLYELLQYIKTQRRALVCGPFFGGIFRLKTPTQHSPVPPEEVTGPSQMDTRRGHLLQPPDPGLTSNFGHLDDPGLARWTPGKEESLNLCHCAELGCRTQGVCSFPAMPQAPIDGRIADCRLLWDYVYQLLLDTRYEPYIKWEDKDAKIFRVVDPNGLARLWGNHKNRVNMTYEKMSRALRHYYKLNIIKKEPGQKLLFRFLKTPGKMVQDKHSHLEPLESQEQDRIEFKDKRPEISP
As to conditions: protein: recombinant; tags: N-terminal GST; dsDNA, one strand shown. The gist of the method:
as §1

The target in assay [16] is T11, ELF5 (Homo sapiens, UniProt Q9UKW6-2 1-255).
T11 sequence: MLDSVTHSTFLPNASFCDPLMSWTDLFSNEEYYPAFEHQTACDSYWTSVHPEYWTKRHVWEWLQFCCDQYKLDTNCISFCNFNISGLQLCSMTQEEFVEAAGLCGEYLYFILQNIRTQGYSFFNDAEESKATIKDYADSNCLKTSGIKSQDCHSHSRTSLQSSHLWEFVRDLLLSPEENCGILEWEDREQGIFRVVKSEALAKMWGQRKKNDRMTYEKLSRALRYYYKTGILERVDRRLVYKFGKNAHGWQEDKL
As to conditions: protein: recombinant; tags: N-terminal GST; dsDNA, one strand shown. In outline:
as §1

Assay [17] addresses T12, ETV3 (Homo sapiens, UniProt P41162-2 1-143).
T12 sequence: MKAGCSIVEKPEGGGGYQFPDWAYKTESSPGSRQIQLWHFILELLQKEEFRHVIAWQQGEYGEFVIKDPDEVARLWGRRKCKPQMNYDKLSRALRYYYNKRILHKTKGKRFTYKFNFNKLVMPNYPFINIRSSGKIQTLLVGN
The note with it: protein: recombinant; tags: N-terminal GST; dsDNA, one strand shown. The gist of the method:
as §1

The target of assay [18] is ETV6 (Homo sapiens, UniProt P41212 1-452). As to conditions: protein: recombinant; tags: N-terminal GST; dsDNA, one strand shown. In outline:
as §1

ETV6, sequence (P41212 whole entry): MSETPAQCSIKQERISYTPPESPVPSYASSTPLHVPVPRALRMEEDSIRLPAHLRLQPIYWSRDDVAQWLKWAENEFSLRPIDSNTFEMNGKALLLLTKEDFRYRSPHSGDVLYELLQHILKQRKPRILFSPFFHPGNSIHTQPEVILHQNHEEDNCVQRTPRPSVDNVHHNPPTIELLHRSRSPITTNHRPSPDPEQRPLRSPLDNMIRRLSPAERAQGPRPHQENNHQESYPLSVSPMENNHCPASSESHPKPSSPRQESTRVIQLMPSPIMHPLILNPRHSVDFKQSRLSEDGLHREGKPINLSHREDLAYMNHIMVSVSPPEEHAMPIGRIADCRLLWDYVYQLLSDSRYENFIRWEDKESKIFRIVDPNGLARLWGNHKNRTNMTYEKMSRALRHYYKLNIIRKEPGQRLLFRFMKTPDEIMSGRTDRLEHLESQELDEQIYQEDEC
HSF1, sequence (Q00613 whole entry): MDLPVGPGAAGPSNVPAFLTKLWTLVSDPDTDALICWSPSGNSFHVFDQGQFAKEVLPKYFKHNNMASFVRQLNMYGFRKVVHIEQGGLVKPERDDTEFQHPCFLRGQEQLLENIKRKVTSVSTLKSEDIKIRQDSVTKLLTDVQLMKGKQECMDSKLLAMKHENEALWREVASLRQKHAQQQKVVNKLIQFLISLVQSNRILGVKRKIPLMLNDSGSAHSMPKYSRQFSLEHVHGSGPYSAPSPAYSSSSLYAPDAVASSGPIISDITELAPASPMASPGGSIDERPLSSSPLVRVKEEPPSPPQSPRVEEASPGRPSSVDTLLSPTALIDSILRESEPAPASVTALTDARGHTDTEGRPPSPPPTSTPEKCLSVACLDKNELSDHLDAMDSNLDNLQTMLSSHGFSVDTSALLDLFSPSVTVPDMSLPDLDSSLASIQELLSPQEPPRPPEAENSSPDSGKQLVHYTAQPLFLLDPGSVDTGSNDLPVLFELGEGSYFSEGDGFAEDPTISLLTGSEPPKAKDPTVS
ELF4, sequence (Q99607 whole entry): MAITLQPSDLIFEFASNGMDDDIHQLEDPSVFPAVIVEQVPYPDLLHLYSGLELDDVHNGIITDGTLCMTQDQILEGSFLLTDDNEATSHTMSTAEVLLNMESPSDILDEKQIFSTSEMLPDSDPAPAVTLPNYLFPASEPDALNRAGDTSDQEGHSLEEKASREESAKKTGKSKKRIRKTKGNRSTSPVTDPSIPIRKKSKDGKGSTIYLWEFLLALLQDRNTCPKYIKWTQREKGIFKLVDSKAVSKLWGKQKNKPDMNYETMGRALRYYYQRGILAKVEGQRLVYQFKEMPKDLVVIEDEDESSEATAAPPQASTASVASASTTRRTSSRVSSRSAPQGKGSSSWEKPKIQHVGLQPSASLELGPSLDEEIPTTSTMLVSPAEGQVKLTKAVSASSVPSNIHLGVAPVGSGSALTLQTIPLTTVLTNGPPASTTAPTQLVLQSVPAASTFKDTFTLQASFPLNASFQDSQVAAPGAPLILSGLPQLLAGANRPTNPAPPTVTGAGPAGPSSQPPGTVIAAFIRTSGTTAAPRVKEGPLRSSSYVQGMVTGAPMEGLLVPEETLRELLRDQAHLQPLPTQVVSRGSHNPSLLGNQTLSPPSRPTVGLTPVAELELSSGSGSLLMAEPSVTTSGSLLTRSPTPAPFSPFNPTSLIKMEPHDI
CRX, sequence (O43186 whole entry): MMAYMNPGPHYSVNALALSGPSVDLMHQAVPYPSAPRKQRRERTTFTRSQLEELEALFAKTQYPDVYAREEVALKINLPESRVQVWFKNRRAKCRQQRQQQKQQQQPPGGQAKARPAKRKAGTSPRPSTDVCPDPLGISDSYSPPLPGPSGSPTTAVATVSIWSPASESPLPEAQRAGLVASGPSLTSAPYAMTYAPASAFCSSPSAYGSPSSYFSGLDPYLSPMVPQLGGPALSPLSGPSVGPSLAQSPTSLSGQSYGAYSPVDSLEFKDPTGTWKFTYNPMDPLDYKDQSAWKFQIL
ETV5, sequence (P41161 whole entry): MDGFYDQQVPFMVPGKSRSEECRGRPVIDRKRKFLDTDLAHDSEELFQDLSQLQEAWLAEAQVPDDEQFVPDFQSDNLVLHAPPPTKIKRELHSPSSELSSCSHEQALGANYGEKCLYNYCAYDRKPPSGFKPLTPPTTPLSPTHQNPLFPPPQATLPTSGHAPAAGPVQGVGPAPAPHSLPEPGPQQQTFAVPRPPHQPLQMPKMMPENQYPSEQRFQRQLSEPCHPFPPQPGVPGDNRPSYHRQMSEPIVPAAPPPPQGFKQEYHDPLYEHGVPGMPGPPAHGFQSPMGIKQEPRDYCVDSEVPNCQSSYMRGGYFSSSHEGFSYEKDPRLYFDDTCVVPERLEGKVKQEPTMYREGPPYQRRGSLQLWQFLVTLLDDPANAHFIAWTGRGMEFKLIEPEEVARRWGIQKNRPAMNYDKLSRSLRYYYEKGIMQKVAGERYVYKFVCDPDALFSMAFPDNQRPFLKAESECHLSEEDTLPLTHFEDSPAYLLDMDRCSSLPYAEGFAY
ETV1, sequence (P50549 whole entry): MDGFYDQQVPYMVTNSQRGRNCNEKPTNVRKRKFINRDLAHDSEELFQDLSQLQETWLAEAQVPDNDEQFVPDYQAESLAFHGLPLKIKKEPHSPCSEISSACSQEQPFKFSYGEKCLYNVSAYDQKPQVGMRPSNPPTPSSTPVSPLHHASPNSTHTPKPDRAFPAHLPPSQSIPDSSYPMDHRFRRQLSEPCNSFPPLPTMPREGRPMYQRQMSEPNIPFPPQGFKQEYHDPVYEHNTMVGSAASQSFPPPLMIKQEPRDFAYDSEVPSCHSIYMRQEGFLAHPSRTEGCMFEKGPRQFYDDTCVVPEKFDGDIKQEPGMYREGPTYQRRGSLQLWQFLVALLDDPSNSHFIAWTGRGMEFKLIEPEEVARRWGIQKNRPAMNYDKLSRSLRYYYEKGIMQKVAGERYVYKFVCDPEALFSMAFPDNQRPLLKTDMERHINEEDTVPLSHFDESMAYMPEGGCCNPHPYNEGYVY

Regarding ACCTAC, the binding signal in [1] is 1.17 fold enrichment (6-mer frequency, TF over GST control); in assay [2], 1.13 fold enrichment (6-mer frequency, TF over GST control); in assay [3], 1.07 fold enrichment (6-mer frequency, TF over GST control); in [4], 1.13 fold enrichment (6-mer frequency, TF over GST control); in assay [5], 1.24 fold enrichment (6-mer frequency, TF over GST control); in [6] it was 1.22 fold enrichment (6-mer frequency, TF over GST control). In addition, the binding signal in assay [7] was 1.23 fold enrichment (6-mer frequency, TF over GST control); in assay [8], 1.29 fold enrichment (6-mer frequency, TF over GST control); in assay [9], 1.02 fold enrichment (6-mer frequency, TF over GST control); in assay [10] it was 1.23 fold enrichment (6-mer frequency, TF over GST control); in [11] it was 1.17 fold enrichment (6-mer frequency, TF over GST control); in assay [12], 1.26 fold enrichment (6-mer frequency, TF over GST control). Also, the binding signal in assay [13] was 1.2 fold enrichment (6-mer frequency, TF over GST control); in [14] it was 1.17 fold enrichment (6-mer frequency, TF over GST control); in [15], 1.09 fold enrichment (6-mer frequency, TF over GST control); in assay [16], 1.29 fold enrichment (6-mer frequency, TF over GST control); in [17] it was 1.25 fold enrichment (6-mer frequency, TF over GST control); in assay [18], 1.32 fold enrichment (6-mer frequency, TF over GST control).

Source of the values: publication PMC7862700, “An all-to-all approach to the identification of sequence-specific readers for epigenetic DNA modifications on cytosine”.
